Records with an inconclusive call do not appear. Unmarked numbers belong to inactive results. Activity calls are given as the source filed them. The call rests on the fitted dose curve; in most records, active means well fitted curve in the direction sought with a large enough effect; inconclusive means small, poorly fitted or top-dose-only effect, or another doubt; inactive means no such curve, though single readings can be large; an effect the other way counts as inactive or inconclusive.
Potency means the concentration at half of the fitted maximal effect.

One test deals with Rap guanine nucleotide exchange factor 3 (Homo sapiens) (UniProt O95398). Nature of the test: Confirmatory qHTS for antagonist of cAMP-regulated guanine nucleotide exchange factor 3 (EPAC1) (AID 1645880). Further: nearly all actives have a fitted effect of over 55% in size.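 On activity, negative = inhibition: plate controls were DMSO only for no effect and full effect of the ATA control for full effect.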 Conditions: EPAC1 Rap1B-BODIPY-GDP exchange, fluorescence; activity, negative = inhibition: at 115 µM (top of the series). The gist of the method: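 Nucleotide exchange uses 100 nM EPAC1, 250 nM RAP1B-BODIPY-GDP and 50 uM GDP, with compounds in a concentration-titration series. After 5 min at room temperature, fluorescence (480 nm ex/540 nm em) is read every 5 min for 30 min. Data are normalized to control ATA and DMSO.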
Chain of Rap guanine nucleotide exchange factor 3 (Homo sapiens) (O95398 whole entry, looked up): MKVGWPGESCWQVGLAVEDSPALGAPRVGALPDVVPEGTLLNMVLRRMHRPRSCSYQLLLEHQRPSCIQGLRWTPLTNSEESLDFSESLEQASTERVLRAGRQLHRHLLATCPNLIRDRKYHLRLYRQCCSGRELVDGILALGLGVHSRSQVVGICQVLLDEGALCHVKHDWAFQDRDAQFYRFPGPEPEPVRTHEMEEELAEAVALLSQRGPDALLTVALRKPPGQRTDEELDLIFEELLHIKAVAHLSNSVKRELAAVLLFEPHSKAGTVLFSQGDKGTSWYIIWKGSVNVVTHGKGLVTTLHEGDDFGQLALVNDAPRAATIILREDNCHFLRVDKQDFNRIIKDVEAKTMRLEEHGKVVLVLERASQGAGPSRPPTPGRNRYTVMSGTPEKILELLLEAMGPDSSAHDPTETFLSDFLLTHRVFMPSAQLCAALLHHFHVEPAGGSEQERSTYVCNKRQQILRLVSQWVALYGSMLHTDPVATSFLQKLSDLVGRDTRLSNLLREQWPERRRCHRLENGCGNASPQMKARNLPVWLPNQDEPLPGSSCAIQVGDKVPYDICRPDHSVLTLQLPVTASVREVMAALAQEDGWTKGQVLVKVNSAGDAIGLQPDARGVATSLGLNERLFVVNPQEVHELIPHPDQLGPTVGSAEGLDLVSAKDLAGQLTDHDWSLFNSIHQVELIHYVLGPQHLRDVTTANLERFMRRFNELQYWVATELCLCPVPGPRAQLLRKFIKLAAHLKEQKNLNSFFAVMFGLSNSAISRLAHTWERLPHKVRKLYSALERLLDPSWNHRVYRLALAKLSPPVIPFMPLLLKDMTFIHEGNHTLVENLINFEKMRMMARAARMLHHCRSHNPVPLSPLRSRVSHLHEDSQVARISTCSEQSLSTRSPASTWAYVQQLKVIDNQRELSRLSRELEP
As to `CCc1cccc(CC)c1N1C(=O)C2=C(SCCCS2)C1=O`, the “activity, negative = inhibition” value was -10.5%.

For the compound `O=C(c1cccs1)N(Cc1cccnc1)c1nc2c(Cl)cccc2s1`, the “activity, negative = inhibition” value is -14.5%.

Take `CC(OC(=O)/C(C#N)=C/c1ccc(N(C)C)cc1)C(=O)N(C)Cc1ccccc1` (centres undefined): the “activity, negative = inhibition” value is 20.6%.

Take `Cc1cccc(-c2nc3nc(C)cc(NCc4ccccc4Cl)n3n2)c1`: the “activity, negative = inhibition” value was 16%. On the same count and under the same terms, to `N=C1SC(c2ccccc2)C(=O)N1c1ncc(Cc2ccccc2Cl)s1` (centres undefined) belongs -18.2%. `O=C(O)c1ccccc1NS(=O)(=O)c1ccc(NN=Cc2cccc(Cl)c2)c([N+](=O)[O-])c1`: the Potency was 75.7 µM (active). On to `O=C1CCC2CN3CCc4c([nH]c5ccccc45)C3CC2C1` (centres undefined), for which the “activity, negative = inhibition” value was 1.68%. As for `CCOC(=O)/C(C#N)=C/c1ccc(N2CCN(Cc3ccccc3)CC2)cc1`, the “activity, negative = inhibition” value is 84.8%. `COc1ccc(NC(=O)c2c(-c3ccccc3)c(-c3ccccc3)nn(C)c2=O)c(OC)c1`: the “activity, negative = inhibition” value is -24.6%.

`COC(=O)c1c(C)c2c(C)cc3ccccn3c-2c1C(=O)OC`: the “activity, negative = inhibition” value was 11.5%.

As for `CCOC(=O)C1=C(C)N=c2s/c(=C\c3cccn3C)c(=O)n2C1c1cccc(OC)c1OC` (centres undefined), the “activity, negative = inhibition” value was 2.61%. In the case of `O=C(NN=Cc1c(O)ccc2ccccc12)c1ccncc1`, the “activity, negative = inhibition” value was 0.0258%.

Regarding `COc1ccc(O)c(C(=O)c2cc(SCC(=O)O)c3nc4sc5c(c4c(=O)n3c2)CCCC5)c1`, the Potency is 23.9 µM (active). In the case of `O=C(COc1cccc(OC(F)F)c1)Nc1ccc(SC(F)F)cc1`, the “activity, negative = inhibition” value was -29.5%. For the compound `Cc1ccc(NC(=O)c2sc3nc(-c4cc5ccccc5oc4=O)[nH]c(=O)c3c2C)c(C)c1`, the “activity, negative = inhibition” value is 34.3%. Consider `COc1cc2c(c(OC)c1OC)C(c1ccc(C)cc1)CC(=O)O2` (centres undefined), for which the “activity, negative = inhibition” value was -14.1%. As for `COC(=O)CC(NC(=S)NC(=O)c1ccccc1)c1ccc(Br)cc1` (centres undefined), the “activity, negative = inhibition” value was -23.9%. Turning to `COC(=O)c1ccccc1C(=O)c1cccc2ccccc12`, the “activity, negative = inhibition” value is -7.09%. With `O=c1[nH]c2ccccc2nc1/C=C(\O)c1cccs1`, the “activity, negative = inhibition” value is 15.7%. Same read-out and setting: to `COc1ccc(N=Cc2c(O)ccc3ccccc23)cc1` belongs -8.57%; to `O=S(=O)(NCC(c1ccco1)N1CCc2ccccc21)c1ccccc1` (centres undefined), -24.2%.

As for `CN1CCc2c(sc(NC(=O)CSc3ccccc3)c2-c2nc3ccccc3s2)C1`, the “activity, negative = inhibition” value is -15.5%. As to `O=C(NCc1ccco1)c1ccc(Cn2c(=S)[nH]c3ccccc3c2=O)cc1`, the “activity, negative = inhibition” value is 21.9%. Consider `O=C1c2cccc3c(N4CCCCC4)ccc(c23)C(=O)N1c1ccccc1O`, for which the “activity, negative = inhibition” value is -16.3%.

The target in the next test is Rap guanine nucleotide exchange factor 4 (Homo sapiens) (UniProt Q8WZA2). Nature of the test: Confirmatory qHTS for agonist of cAMP-regulated guanine nucleotide exchange factor 4 (EPAC2) (AID 1645884).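 Further: nucleotide exchange releases bodipy-GDP from Rap1 and this lowers its fluorescence; nearly all actives have a fitted effect of over 65% in size.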 On activation: on the % scale 0 is the no-effect control and ±100 the full control effect. Conditions: EPAC2 GEF activity, Rap1B-BODIPY-GDP fluorescence; series mostly up to 154 µM; activation: at the top concentration.
Chain of Rap guanine nucleotide exchange factor 4 (Homo sapiens) (Q8WZA2 whole entry, looked up): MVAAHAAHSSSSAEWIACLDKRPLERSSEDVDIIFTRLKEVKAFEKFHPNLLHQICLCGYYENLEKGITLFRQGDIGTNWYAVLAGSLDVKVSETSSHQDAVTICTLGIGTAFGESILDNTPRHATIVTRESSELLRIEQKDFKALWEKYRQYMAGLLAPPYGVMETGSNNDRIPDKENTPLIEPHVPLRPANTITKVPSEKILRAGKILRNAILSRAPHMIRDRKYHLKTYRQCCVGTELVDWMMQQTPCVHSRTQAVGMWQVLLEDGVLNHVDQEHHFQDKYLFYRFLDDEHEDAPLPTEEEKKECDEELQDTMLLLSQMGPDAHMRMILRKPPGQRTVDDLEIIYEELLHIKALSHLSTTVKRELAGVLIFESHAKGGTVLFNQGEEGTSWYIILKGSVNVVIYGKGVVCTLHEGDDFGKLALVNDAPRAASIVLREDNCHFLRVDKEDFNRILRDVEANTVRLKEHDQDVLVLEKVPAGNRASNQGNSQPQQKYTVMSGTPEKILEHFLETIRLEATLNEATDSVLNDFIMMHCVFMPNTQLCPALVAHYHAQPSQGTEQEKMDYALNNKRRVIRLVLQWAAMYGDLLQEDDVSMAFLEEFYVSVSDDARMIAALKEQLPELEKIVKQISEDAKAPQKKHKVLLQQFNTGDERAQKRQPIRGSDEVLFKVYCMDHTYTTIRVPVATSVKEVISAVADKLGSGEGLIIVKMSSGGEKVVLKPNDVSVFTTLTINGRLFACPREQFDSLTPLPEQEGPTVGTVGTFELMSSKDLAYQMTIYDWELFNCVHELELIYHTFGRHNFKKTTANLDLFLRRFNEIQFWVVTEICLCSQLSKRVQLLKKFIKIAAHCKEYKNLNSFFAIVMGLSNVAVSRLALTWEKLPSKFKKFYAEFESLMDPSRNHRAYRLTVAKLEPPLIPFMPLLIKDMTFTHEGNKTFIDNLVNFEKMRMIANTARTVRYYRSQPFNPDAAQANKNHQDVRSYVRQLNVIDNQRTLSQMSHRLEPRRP
In the case of `Cc1ccc2cccc(OC(=O)c3c(F)cccc3Cl)c2n1`, the “activation” value is 14.5%. Turning to `COc1ccc(/C(O)=C/c2nc3ccccc3n(-c3ccccc3)c2=O)cc1`, the Potency is 100 µM (active).

Turning to `Oc1c(C(c2ccccc2)N2CCN(c3ccccc3)CC2)sc2nc(-c3ccco3)nn12` (centres undefined), the “activation” value was 16.9% [at 83.8 µM, percent relative to cAMP agonist control].

In the case of `COc1ccc(C(=O)/C=C/c2ccc(N(C)C)cc2)c(OC)c1`, the “activation” value was 0%. Turning to `CC1CCN(c2ccc3c(c2)S(=O)(=O)c2cccc(C(=O)NCc4cccc(F)c4)c2C3=O)CC1`, the Potency is 112 µM (active). Turning to `CCN(CC)c1ccc2cc(C(N)=O)c(=N)oc2c1`, the activation is 2.03% [at 17.1 µM, percent relative to cAMP agonist control]. Take `CCOc1cc(/C=N/NC(=O)c2ccc(-c3csc(Nc4ccc(C)cc4)n3)cc2)ccc1OCC(=O)O`: the “activation” value was 10.2%.

With `Cc1cccc(NCc2cccc3ccccc23)n1`, the activation is 4.47% [at 17.1 µM, percent relative to cAMP agonist control]. Consider `CCN(C(=O)CN1CCN(c2ccccc2O)CC1)c1c(N)n(Cc2ccccc2)c(=O)[nH]c1=O`, for which the “activation” value is 0.794%. Turning to `CN(C)c1ccc(C(=O)/C=C/c2ccc(Br)cc2)cc1`, the Potency was 112 µM (active). Turning to `CCOc1ccc(NC(=O)/C(C#N)=C/c2ccc(N3CCCC3)c(C)c2)cc1`, the activation was 3.1% [at 17.1 µM, percent relative to cAMP agonist control]. As to `CCOc1ccc(CCN2C(=O)C(=O)N([C@@H](CC(C)C)CN3CCC[C@@H]3CN3C(=O)C(=O)NC[C@@H]3Cc3ccccc3)C[C@@H]2CC(C)C)cc1`, the “activation” value was -2.4%. With `C=CCN1C(=O)c2cccc3c(N4CCCCC4)ccc(c23)C1=O`, the Potency was 112 µM (active). Consider `COc1cccc(-n2c(SCC(=O)Nc3ccc(F)cc3F)nc3c([nH]c4ccccc43)c2=O)c1`, for which the “activation” value is 15.2% [at 83.8 µM, percent relative to cAMP agonist control].

With `COC(=O)c1cc2sc(Cl)cc2n1Cc1cc(C)ccc1C`, the “activation” value is -4.17% [at 83.8 µM, percent relative to cAMP agonist control].

Consider `COc1ccccc1C(=O)NNC(=O)CCCN1C(=O)/C(=C/c2cccs2)SC1=S`, for which the activation was 1.7% [at 17.1 µM, percent relative to cAMP agonist control]. On to `CCc1cccc(CC)c1N1C(=O)C2=C(SCCCS2)C1=O`, for which the Potency was 112 µM (active). On to `O=C(c1cccs1)N(Cc1cccnc1)c1nc2c(Cl)cccc2s1`, for which the “activation” value is -0.248% [at 83.8 µM, percent relative to cAMP agonist control].

As for `CC(OC(=O)/C(C#N)=C/c1ccc(N(C)C)cc1)C(=O)N(C)Cc1ccccc1` (centres undefined), the activation is 3.68% [at 17.1 µM, percent relative to cAMP agonist control]. In the case of `Cc1cccc(-c2nc3nc(C)cc(NCc4ccccc4Cl)n3n2)c1`, the “activation” value is -16.7% [at 83.8 µM, percent relative to cAMP agonist control].

In the case of `N=C1SC(c2ccccc2)C(=O)N1c1ncc(Cc2ccccc2Cl)s1` (centres undefined), the “activation” value is 49.1%. On the same count and under the same terms, for `O=C(O)c1ccccc1NS(=O)(=O)c1ccc(NN=Cc2cccc(Cl)c2)c([N+](=O)[O-])c1` the value was 0%. Consider `O=C1CCC2CN3CCc4c([nH]c5ccccc45)C3CC2C1` (centres undefined), for which the activation is -5.59% [at 17.1 µM, percent relative to cAMP agonist control].

In the case of `CCOC(=O)/C(C#N)=C/c1ccc(N2CCN(Cc3ccccc3)CC2)cc1`, the activation was 10.3% [at 17.1 µM, percent relative to cAMP agonist control]. On to `COc1ccc(NC(=O)c2c(-c3ccccc3)c(-c3ccccc3)nn(C)c2=O)c(OC)c1`, for which the “activation” value is -0.903% [at 83.8 µM, percent relative to cAMP agonist control]. Regarding `COC(=O)c1c(C)c2c(C)cc3ccccn3c-2c1C(=O)OC`, the activation was 10.6% [at 17.1 µM, percent relative to cAMP agonist control].

`CCOC(=O)C1=C(C)N=c2s/c(=C\c3cccn3C)c(=O)n2C1c1cccc(OC)c1OC` (centres undefined): the activation was 19.2% [at 17.1 µM, percent relative to cAMP agonist control]. On the same count and under the same terms, for `O=C(NN=Cc1c(O)ccc2ccccc12)c1ccncc1` the value was 6.24% [at 17.1 µM, percent relative to cAMP agonist control]; for `COc1ccc(O)c(C(=O)c2cc(SCC(=O)O)c3nc4sc5c(c4c(=O)n3c2)CCCC5)c1`, -25.2%; for `O=C(COc1cccc(OC(F)F)c1)Nc1ccc(SC(F)F)cc1`, 9.08% [at 17.1 µM, percent relative to cAMP agonist control]. `Cc1ccc(NC(=O)c2sc3nc(-c4cc5ccccc5oc4=O)[nH]c(=O)c3c2C)c(C)c1`: the “activation” value is -7.8% [at 83.8 µM, percent relative to cAMP agonist control]. Same read-out and setting: for `COc1cc2c(c(OC)c1OC)C(c1ccc(C)cc1)CC(=O)O2` (centres undefined) the value was 3.46% [at 17.1 µM, percent relative to cAMP agonist control]. Same read-out and setting: to `COC(=O)CC(NC(=S)NC(=O)c1ccccc1)c1ccc(Br)cc1` (centres undefined) belongs 13%; to `COC(=O)c1ccccc1C(=O)c1cccc2ccccc12`, 13.1%; to `O=c1[nH]c2ccccc2nc1/C=C(\O)c1cccs1`, 1.73% [at 17.1 µM, percent relative to cAMP agonist control]. The same measure, in the same setting: to `COc1ccc(N=Cc2c(O)ccc3ccccc23)cc1` belongs 6.9% [at 17.1 µM, percent relative to cAMP agonist control]. As for `O=S(=O)(NCC(c1ccco1)N1CCc2ccccc21)c1ccccc1` (centres undefined), the activation was 5.38% [at 17.1 µM, percent relative to cAMP agonist control]. Same read-out and setting: for `CN1CCc2c(sc(NC(=O)CSc3ccccc3)c2-c2nc3ccccc3s2)C1` the value was 0% [at 83.8 µM, percent relative to cAMP agonist control]. Consider `O=C(NCc1ccco1)c1ccc(Cn2c(=S)[nH]c3ccccc3c2=O)cc1`, for which the “activation” value is 17.1%. For the compound `O=C1c2cccc3c(N4CCCCC4)ccc(c23)C(=O)N1c1ccccc1O`, the activation is 13.2% [at 17.1 µM, percent relative to cAMP agonist control].
